The values that follow come from PubChem BioAssay.

Experiment [1] is described as follows: compounds altering viability of human ES cells (AID 493140; call rule not given here;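 also: cells exposed to compounds for four days before counting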). The note with it: human embryonic stem cell survival screen; stronger effect = higher value.
The nature of experiment [2]: P. berghei load reduction in hepatocytes – cell-based, HepG2, luciferase luminescence, HepG2 viability, primary screen (AID 624349).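 Also: 100% = mean of DMSO negative control wells on the same plate.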 The note with it: P. berghei liver stage in HepG2, luciferase luminescence, concentration not given here; parasite load remaining: stronger effect = lower value; viability: measured here: HepG2 viability without parasites.
Experiment [3] can be described thus: Wnt pathway potentiators raising nuclear beta-catenin – imaging, WNT3A-conditioned medium, mouse C2C12, NPC library, primary screen (AID 1117326; in the data active = nuclear beta-catenin stimulation mostly above about 4.2%, no sharp cut-off; inactive = mostly below about 10%). The note with it: stronger effect = higher value.
Experiment [4] is described as follows: stimulators of insulin release from INS-1E, primary screen, cell-based, 5 mM glucose, NPC library (AID 1117329;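 active = compound raises insulin release from rat beta cells at 5 mM glucose, no numeric limit stated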). The note with it: rat INS-1E insulin secretion, at 10 µM, stronger effect = higher value.
Experiment [5] can be described thus: growth inhibition of GSK3B-pretreated HCT116 cells – cell-based, CellTiter-Glo, 0.2 to 20 µM (AID 1117336;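 active = compounds lowering colon cancer cell viability after pretreatment blocking the GSK3B kinase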). The note with it: HCT116 viability after GSK3B inhibitor, at 20 µM, stronger effect = higher value. (In general: ATP-based viability assays read luminescence as a measure of living cells.)
The nature of experiment [6]: inhibition of endothelial tube formation, primary screen, imaging, VEGF stimulated, CD31 staining, tube area, NPC library (AID 1117340;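 active = compound that reduces growth-factor-driven endothelial tube area in a mixed cell culture, no cutoff stated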). The note with it: VEGF-stimulated ADSC/ECFC co-culture, at 10 µM, stronger effect = higher value.
The nature of experiment [7]: GLP1 release stimulators, primary, NCI-H716, NPC library (AID 1117341;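 active = compound raises GLP1 secretion from the human gut endocrine cells, with no numeric limit stated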). The note with it: NCI-H716 cells, at 10 µM, stronger effect = higher value.
The nature of experiment [8]: HCT116 colon cancer cell growth inhibition, primary screen, CellTiter-Glo luminescence, NPC library (AID 1117342;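 active = compounds that lower survival of HCT116 colon cancer cells in the luminescence readout, no numeric limit stated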). The note with it: at 20 µM (top of the series).
A short description of experiment [9]: reduced SW480 viability measured with CellTiter-Glo, NPC library, primary (AID 1117343;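 active = compounds that lower viability of the colon cancer cells in the luminescence readout, with no numeric limit stated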). The note with it: CellTiter-Glo luminescence; at 20 µM (top of the series) unless noted.
Experiment [10] in a line: NPC library primary testing for decreased DLD-1 cell viability via CellTiter-Glo (AID 1117346;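 active = compounds that lower survival of DLD-1 colon cancer cells in the luminescence readout, no cutoff given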). The note with it: DLD-1 viability, CellTiter-Glo luminescence; at 20 µM (top of the series).
Experiment [11] is described as follows: EMT-state selective cytotoxicity in co-culture – imaging, PC-3E GFP, TEM4-18 mCherry, primary screen (AID 1345086;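 active = compounds killing one labelled cell type while sparing the other, by normalised counts and ratio limits, not self-fluorescent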;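 as to all read-outs here: cells exposed to compound for 72 h before imaging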;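 as to red/green cell ratio (normalised): normalised mesenchymal count divided by normalised epithelial count so high means epithelial killing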). The note with it: PC-3E GFP / TEM4-18 mCherry co-culture, imaging cell counts, at 1 µM; for red/green cell ratio (normalised): actives lie on both sides, counts scaled to control wells, 1 = unselective.
The nature of experiment [12]: viability loss with induced miR-34 in A549 – imaging, A549 dox-inducible miR-34, nuclei and caspase counts, primary screen (AID 1347080;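 active = compounds whose cell count with miR-34 switched on is under 0.7 times the count with it off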). The note with it: A549 miR-34 inducible, Hoechst nuclei count, 48 h.
Experiment [13] is described as follows: MELAS cybrid and Rieske KO viability enhancers – cell-based, MELAS cybrids, Rieske KO mouse fibroblasts, CellTiter-Glo, primary screen (AID 1508586;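 active = mean z-score across replicates of 1.96 or higher in either the MELAS or the Rieske mutant cell line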;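 also: z relative to plate mean and SD of compound and empty wells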). The note with it: low glucose.
Experiment [14] has as its target NAD(+) hydrolase SARM1 (Homo sapiens) (UniProt Q6SZW1). Briefly: blocking NAD cleavage by SARM1 SAM-TIR – cell lysate, NAD-Glo luminescence (AID 1508614;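 active = compound whose remaining NAD level is above about 45 nM, limit read from the data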;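 also: higher remaining NAD means stronger inhibition of SARM1 NADase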). The note with it: SAM-TIR HEK293T lysate NADase, at 1 µM, stronger effect = higher value.
[15] abbreviates: measured here: epithelial PC-3E GFP cell survival.
The mark [16] stands for this setting: measured here: mesenchymal TEM4-18 mCherry cell survival.
Where [17] appears, read: stronger effect = lower value, cell number ratio, induced over uninduced.
The mark [18] stands for this setting: measured here: relative caspase fold change +Dox/-Dox.
The mark [19] stands for this setting: measured here: total cells with miR-34 induction, stronger effect = lower value.
Where [20] appears, read: measured here: total cells without miR-34 induction.
Setting [21] is: MELAS cybrid survival, CellTiter-Glo 48 h, stronger effect = higher value.
Where [22] appears, read: Rieske KO mouse fibroblast survival, CellTiter-Glo 72 h.

A word on the viability: it is a read-out of living cells in per cent, often relative to untreated cells.

Where “and” joins values, the source holds several entries; their conditions need not be identical. Equal entries are not always repeated. Calls of active or inactive are those of the source. Rule as the data show it, unless noted: active = parasite load remaining mostly below about 12% (no sharp cut-off); inactive = mostly above about 10%.

Chain of NAD(+) hydrolase SARM1 (Homo sapiens) (Q6SZW1 whole entry, looked up): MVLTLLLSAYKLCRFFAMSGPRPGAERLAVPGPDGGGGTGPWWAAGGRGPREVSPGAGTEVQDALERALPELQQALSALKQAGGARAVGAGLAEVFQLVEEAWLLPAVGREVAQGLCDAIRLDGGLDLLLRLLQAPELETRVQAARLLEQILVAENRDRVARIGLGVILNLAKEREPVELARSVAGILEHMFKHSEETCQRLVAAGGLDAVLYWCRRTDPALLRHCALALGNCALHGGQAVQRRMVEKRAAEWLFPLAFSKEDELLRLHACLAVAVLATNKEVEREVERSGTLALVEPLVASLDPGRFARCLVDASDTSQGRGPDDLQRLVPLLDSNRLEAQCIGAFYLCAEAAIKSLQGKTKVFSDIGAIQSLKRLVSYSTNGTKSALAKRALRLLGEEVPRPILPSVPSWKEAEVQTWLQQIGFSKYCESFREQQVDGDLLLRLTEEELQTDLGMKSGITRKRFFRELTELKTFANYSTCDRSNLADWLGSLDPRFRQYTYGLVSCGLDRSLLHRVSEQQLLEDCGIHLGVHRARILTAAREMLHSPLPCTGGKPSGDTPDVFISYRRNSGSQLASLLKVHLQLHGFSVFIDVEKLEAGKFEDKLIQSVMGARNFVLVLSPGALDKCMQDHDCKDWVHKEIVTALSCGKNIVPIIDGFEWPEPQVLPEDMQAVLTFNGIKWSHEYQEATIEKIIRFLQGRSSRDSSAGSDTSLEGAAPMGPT

For `CNCCc1ccccn1`, the survival in experiment [1] is 9.67 (inactive). Besides, in experiment [2], the parasite load remaining was 177% (inactive) and 67% (inactive) and 40.9% (inactive). Also, in experiment [2], the viability was 106% and 76.5% and 92.3%. In addition, the nuclear beta-catenin stimulation in experiment [3] (at 10 µM) was 0.2% (inactive); in experiment [3] (stimulation, at 2 µM) it was 1.8%. In addition, the insulin secretion stimulation in experiment [4] is -0.8% (inactive). Besides, the viability decrease in experiment [5] is 5.6% (inactive). Further, the tube area decrease in experiment [6] is -1.2% (inactive). Also, the GLP1 secretion stimulation in experiment [7] was -0.6% (inactive). Besides, in experiment [8], the inhibition of viability is -13.4% (inactive). Besides, the results for the viability decrease (inhibition) in [9] and in experiment [10] were -3.4% (inactive) and 1.9% (inactive), respectively. Moreover, the red/green cell ratio (normalised) in [11] was 1.06 (inactive). Moreover, the results for the normalised cell number in experiment [11] (setting [15]) and in experiment [11] (setting [16]) were 1.06 and 1.12, respectively. The fold change was 0.848 (inactive) and 0.92 (inactive) and 0.919 (inactive) in experiment [12] (setting [17]); 1.09 and 0.698 and 1.77 in [12] (setting [18]). Further, the cell count was 9020 and 8170 and 11700 in experiment [12] (setting [19]); 10600 and 8880 and 12700 in experiment [12] (setting [20]). For the same compound, the z-score is -0.325 (inactive) and 0.341 (inactive) in [13] (setting [21]); -0.163 and 0.19 in experiment [13] (setting [22]). In addition, the remaining NAD in experiment [14] was 10 nM (inactive).
`CCOc1ccc2nc(S(N)(=O)=O)sc2c1`: the parasite load remaining in experiment [2] was 32.3% (inactive) and 52.3% (inactive). Also, the viability in experiment [2] was 171% and 98.2%. Besides, the nuclear beta-catenin stimulation in experiment [3] (at 10 µM) was 1.3% (inactive); in experiment [3] (stimulation, at 2 µM) it was 0.1%. In addition, the insulin secretion stimulation in experiment [4] is -2.2% (inactive). The viability decrease in [5] was 16.7% (inactive). The tube area decrease in experiment [6] was 20.8% (inactive). The GLP1 secretion stimulation in experiment [7] is 2.1% (inactive). For the same compound, the inhibition of viability in experiment [8] is -30% (inactive). In addition, the figures for the viability decrease (inhibition) in [9] and in experiment [10] were 85.7% (active) and 7.15% (inactive), respectively. Further, the red/green cell ratio (normalised) in experiment [11] was 0.96 (inactive). Also, the normalised cell number in experiment [11] (setting [15]) was 0.89; in experiment [11] (setting [16]) it was 0.86. The fold change in experiment [12] (setting [17]) is 0.841 (inactive) and 0.925 (inactive); in [12] (setting [18]), 3.81 and 2.83. The cell count in experiment [12] (setting [19]) was 10500 and 10700; in [12] (setting [20]), 12500 and 11500. The z-score in [13] (setting [21]) was -0.477 (inactive); in [13] (setting [22]) it was 0.458. Further, the remaining NAD in experiment [14] is 10 nM (inactive).
Regarding `O=C(Nc1ccccc1)OCC(CN1CCCCC1)OC(=O)Nc1ccccc1` (configuration not stated), the survival in [1] is 16 (inactive). The parasite load remaining in experiment [2] is 59.3% (inactive) and 41.7% (inactive) and 36.2% (inactive). For the same compound, the viability in experiment [2] was 79.1% and 91.5% and 107%. The nuclear beta-catenin stimulation is -0.9% (inactive) in experiment [3] (at 10 µM) and -0.9% in experiment [3] (stimulation, at 2 µM). Moreover, the insulin secretion stimulation in [4] was 14.9% (inactive). For the same compound, the viability decrease in [5] was 36.4% (inactive). Also, the tube area decrease in experiment [6] is 1.6% (inactive). In addition, the GLP1 secretion stimulation in experiment [7] was -0.5% (inactive). Further, the inhibition of viability in experiment [8] was 75.7% (active). Moreover, the results for the viability decrease (inhibition) in experiment [9] and in experiment [10] were 65.2% (active) and 32.3% (inactive), respectively. Moreover, the red/green cell ratio (normalised) in experiment [11] is 0.79 (inactive). Besides, the normalised cell number was 1.18 in experiment [11] (setting [15]) and 0.92 in [11] (setting [16]). Further, the fold change is 0.99 (inactive) and 0.916 (inactive) in [12] (setting [17]); 1.08 and 5.69 in [12] (setting [18]). Also, the cell count in experiment [12] (setting [19]) was 8030 and 11400; in [12] (setting [20]) it was 8110 and 12500. Moreover, the z-score in experiment [13] (setting [21]) is 0.475 (inactive); in [13] (setting [22]), -0.0131. Further, the remaining NAD in [14] is 10 nM (inactive).
`O=C(O)CN(CCN(CC(=O)O)CC(=O)O)CCN(CC(=O)O)CC(=O)O`: the survival in experiment [1] was 5 (inactive). Also, the parasite load remaining in experiment [2] is 120% (inactive) and 34.8% (inactive). In addition, the viability in experiment [2] is 101% and 170%. For the same compound, the nuclear beta-catenin stimulation is -0.8% (inactive) in experiment [3] (at 10 µM) and -1.5% in experiment [3] (stimulation, at 2 µM). Besides, in [4], the insulin secretion stimulation was 1.5% (inactive). In addition, in experiment [5], the viability decrease was 79% (active). In [6], the tube area decrease is -14.3% (inactive). The GLP1 secretion stimulation in [7] is 0.1% (inactive). In addition, the inhibition of viability in experiment [8] was 53.1% (active). Further, the viability decrease (inhibition) in experiment [9] was 79.5% (active); in experiment [10], 31.1% (inactive). In addition, the red/green cell ratio (normalised) in experiment [11] is 1.45 (inactive). For the same compound, the normalised cell number in experiment [11] (setting [15]) is 0.48; in experiment [11] (setting [16]), 0.7. Besides, the fold change in experiment [12] (setting [17]) is 1.07 (inactive) and 0.79 (inactive) and 0.864 (inactive); in experiment [12] (setting [18]), 1.26 and 1.98 and 3.01. In addition, the cell count is 8980 and 7930 and 10700 in experiment [12] (setting [19]); 8380 and 10000 and 12300 in experiment [12] (setting [20]). In addition, the values for the z-score in experiment [13] (setting [21]) and in experiment [13] (setting [22]) were 0.621 (inactive) and 0.97, respectively. For the same compound, the remaining NAD in experiment [14] is 10 nM (inactive).
